# Measured values from PubChem BioAssay (Tox21).
# “And” between values parts separate entries of the source, which are not always exact repeats. Equal entries are not always repeated. The source made the active and inactive calls. Where a call stands in place of a potency, no number is given. Unless noted, calls come from the whole dose curve; as a rule, active = well fitted curve in the direction sought with a large enough effect in the repeat runs; inconclusive = weak or mixed curves; inactive = no such curve, though single readings can be large; an effect the other way counts as inactive or inconclusive.
# Experiments:
# [1] = qHTS assay to identify small molecule antagonists of the thyroid receptor (TR) signaling pathway (AID 743065); note: potency is the fitted concentration of half-maximal effect; nearly all actives have a fitted effect of over 55% in size
# How it was run: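 Antagonism measured as loss of luciferase signal in GH3 cells stably carrying a TRE-luciferase reporter, co-treated with compound and T3 (1 nM final) for 23.5 h at 37 C. Viability was read in the same well by CellTiter-Fluor.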
# [2] = qHTS assay to identify small molecule antagonists of the estrogen receptor alpha (ER-alpha) signaling pathway - cell viability counter screen (AID 743074; calls by dose curve;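 note: HEK293 cells carrying ER-alpha-UAS-bla reporter stimulated with 17beta-estradiol; nearly all actives have a fitted effect of over 45% in size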; note: potency is the fitted concentration of half-maximal effect)
# [3] = qHTS assay to identify small molecule antagonists of the estrogen receptor alpha (ER-alpha) signaling pathway using the BG1 cell line - cell viability counter screen (AID 743081);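 note: compound given together with 17beta-estradiol as the ER stimulus; nearly all actives have a fitted effect of over 45% in size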; note: potency is the fitted concentration of half-maximal effect
# Aromatase (Homo sapiens) = Aromatase (Homo sapiens) (UniProt P11511); assay: qHTS assay to identify aromatase inhibitors (AID 743083); note: nearly all actives have a fitted effect of over 55% in size; note: potency is the fitted concentration of half-maximal effect
# [4] = qHTS assay to identify aromatase inhibitors - cell viability counter screen (AID 743084);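 note: cells stimulated with testosterone during compound exposure; nearly all actives have a fitted effect of over 55% in size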; note: potency is the fitted concentration of half-maximal effect
# [5] = target: Aryl hydrocarbon receptor (Homo sapiens) (UniProt P35869); assay: qHTS assay to identify small molecule that activate the aryl hydrocarbon receptor (AhR) signaling pathway (AID 743085); note: nearly all actives have a fitted effect of over 15% in size; note: potency is the fitted concentration of half-maximal effect;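 for activation: HG2L7.5c1 human HepG2 liver cells with stably integrated DRE-driven firefly reporter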
# How it was run: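 Luminescence (ONE-Glo) from a dioxin-responsive-element luciferase reporter in HG2L7.5c1 HepG2 cells after 24 hr compound exposure at 37C; viability measured by CellTiter-Fluor fluorescence beforehand.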
# [6] = qHTS assay to identify small molecule that activate the aryl hydrocarbon receptor (AhR) signaling pathway - cell viability counter screen (AID 743086); note: nearly all actives have a fitted effect of over 45% in size; note: potency is the fitted concentration of half-maximal effect
# How it was run: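 Cytotoxicity counter screen: CellTiter-Fluor signal (30 min, 37 C) in 4000 HepG2 cells/well carrying the DRE-luciferase reporter, following 24 h compound exposure at 37 C.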
# [7] = qHTS assay to identify small molecule antagonists of the peroxisome proliferator-activated receptor gamma (PPARg) signaling pathway - cell viability counter screen (AID 743194); note: nearly all actives have a fitted effect of over 55% in size; note: potency is the fitted concentration of half-maximal effect
# How it was run: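 Viability was measured as CellTiter-Glo luminescence in GeneBLAzer PPARg UAS-bla HEK293H cells. These cells had been exposed 17 h at 37 C to compounds together with rosiglitazone at 50 nM final, with the beta-lactamase readout taken in the same wells.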
# [8] = qHTS assay for small molecule agonists of the antioxidant response element (ARE) signaling pathway - cell viability counter screen (AID 743203; calls by dose curve; note: nearly all actives have a fitted effect of over 55% in size; note: potency is the fitted concentration of half-maximal effect)
# How it was run: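 Following 16 hrs of compound treatment at 37C, HepG2 cells with an ARE-controlled beta-lactamase gene were lysed with CellTiter-Glo. Luminescence was read after 30 min at room temperature.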
# [9] = qHTS assay for small molecule activators of the heat shock response signaling pathway - cell viability counter screen (AID 743209); note: nearly all actives have a fitted effect of over 50% in size; note: potency is the fitted concentration of half-maximal effect
# How it was run: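 Readout: CellTiter-Glo luminescence, 30 min at room temperature. System: HSE-bla HeLa cells, 1500/well, plated overnight. Treatment: compounds in DMSO, 5 h at 37 C.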
# [10] = qHTS assay for small molecule activators of the heat shock response signaling pathway (AID 743210; active = well fitted activation curve with a large enough effect in the signal ratio in the repeat runs, with a control signal flat, not every such curve was filed as active; inconclusive = weak or mixed curves; the % refers to the signal ratio;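 note: HeLa cells with beta-lactamase reporter driven by heat shock elements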)
# How it was run: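 HeLa HSE-bla cells, overnight plating; cpd in DMSO 5 h, 37 C; LiveBLAzer B/G FRET substrate 2.5 h RT; fluorescence intensity read.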
# [11] = qHTS assay to identify small molecule agonists of the peroxisome proliferator-activated receptor delta (PPARd) signaling pathway - cell viability counter screen (AID 743211); note: nearly all actives have a fitted effect of over 55% in size; note: potency is the fitted concentration of half-maximal effect
# How it was run: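 Viability was measured as CellTiter-Glo luminescence (30 min, room temperature) in the same wells as the beta-lactamase readout. GeneBLAzer PPARd UAS-bla HEK293H cells received compound after 5 h plating and were incubated 17 h at 37 C.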
# [12] = target: Estrogen receptor (Homo sapiens) (UniProt P03372); assay: qHTS assay to identify small molecule agonists of the estrogen receptor alpha (ER-alpha) signaling pathway (AID 743075; calls by dose curve;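 note: HEK293 GripTite cells with ER-alpha and UAS-driven beta-lactamase reporter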; note: potency is the fitted concentration of half-maximal effect)
# [13] = target: Estrogen receptor (Homo sapiens) (UniProt P03372); assay: qHTS assay to identify small molecule agonists of the estrogen receptor alpha (ER-alpha) signaling pathway using the BG1 cell line (AID 743079); details: BG1Luc4E2 cells, ERE-luciferase agonist, 22 h; activation: at 70.3 µM (top of the series); note: nearly all actives have a fitted effect of over 20% in size; note: potency is the fitted concentration of half-maximal effect
# [14] = target: Estrogen receptor (Homo sapiens) (UniProt P03372); assay: qHTS assay to identify small molecule antagonists of the estrogen receptor alpha (ER-alpha) signaling pathway (AID 743069; active = well fitted curve in the direction sought with a large enough effect in the signal ratio in the repeat runs, not every such curve was filed as active; inconclusive = weak or mixed curves, or effect the other way; inactive = no such curve, though single readings can be large or run the other way; the % refers to the signal ratio)
# How it was run: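 ER-alpha-UAS-bla GripTite HEK293 line; 2% charcoal-stripped FBS overnight; plated, 4 hr 37C/5% CO2; cpd in DMSO + 17beta-estradiol, 18 hr 37C; LiveBLAzer B/G FRET substrate 2 hr RT; fluorescence intensity.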
# [15] = qHTS assay to identify small molecule antagonists of the estrogen receptor alpha (ER-alpha) signaling pathway using the BG1 cell line (AID 743080; calls by dose curve;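 note: BG1 cells stimulated with 17beta-estradiol alongside compound; nearly all actives have a fitted effect of over 25% in size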; note: potency is the fitted concentration of half-maximal effect); details: BG1Luc4E2 ERE-luciferase antagonist mode, luminescence; activity change, negative = inhibition: at 70.3 µM (top of the series)
# How it was run: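 After 5 days in phenol-red-free 10% charcoal-stripped FBS medium, BG1-Luc-4E2 cells were seeded, left 24 h at 37 C, co-treated with compounds and 17beta-estradiol for 21.5 h, then assayed for viability and luciferase.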
# [16] = target: Peroxisome proliferator-activated receptor gamma (Homo sapiens) (UniProt P37231); assay: qHTS assay to identify small molecule antagonists of the peroxisome proliferator-activated receptor gamma (PPARg) signaling pathway (AID 743191; calls by dose curve; note: nearly all actives have a fitted effect of over 30% in size)
# How it was run: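 Beta-lactamase reporter under UAS control in HEK293H PPARg-bla cells; compound treatment 17 h at 37C. Read-out: fluorescence intensity after 1 h room-temperature incubation with LiveBLAzer B/G FRET substrate.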
# [17] = tested on: thyroid hormone receptor (rat, GH3 cells); assay: qHTS assay to identify small molecule agonists of the thyroid receptor (TR) signaling pathway (AID 743066; calls by dose curve)
# [18] = target: Peroxisome proliferator-activated receptor gamma (Homo sapiens) (UniProt P37231); assay: qHTS assay to identify small molecule agonists of the peroxisome proliferator-activated receptor gamma (PPARg) signaling pathway (AID 743094; active = well fitted activation curve with a large enough effect in the signal ratio in the repeat runs, not every such curve was filed as active; inconclusive = weak or mixed curves, or effect the other way; inactive = no such curve, though single readings can be large or run the other way; the % refers to the signal ratio; note: potency is the fitted concentration of half-maximal effect)
# How it was run: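 Compounds dissolved in DMSO were added to PPARg UAS-bla HEK293H cells for 17 h at 37C, and reporter expression was quantified by fluorescence intensity after 1 h with LiveBLAzer B/G FRET substrate.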
# [19] = qHTS assay for small molecule agonists of the antioxidant response element (ARE) signaling pathway (AID 743202; active = well fitted activation curve with a large enough effect in the signal ratio in the repeat runs, not every such curve was filed as active; inconclusive = weak or mixed curves, or effect the other way; inactive = no such curve, though single readings can be large or run the other way; the % refers to the signal ratio)
# How it was run: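 Quantitative high-throughput format in HepG2 cells bearing an integrated ARE-beta-lactamase reporter. Compound exposure lasted 16 h at 37 C, and fluorescence was read 2 h after adding LiveBLAzer B/G substrate at room temperature.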
# Chain of Estrogen receptor (Homo sapiens) (P03372 whole entry, looked up): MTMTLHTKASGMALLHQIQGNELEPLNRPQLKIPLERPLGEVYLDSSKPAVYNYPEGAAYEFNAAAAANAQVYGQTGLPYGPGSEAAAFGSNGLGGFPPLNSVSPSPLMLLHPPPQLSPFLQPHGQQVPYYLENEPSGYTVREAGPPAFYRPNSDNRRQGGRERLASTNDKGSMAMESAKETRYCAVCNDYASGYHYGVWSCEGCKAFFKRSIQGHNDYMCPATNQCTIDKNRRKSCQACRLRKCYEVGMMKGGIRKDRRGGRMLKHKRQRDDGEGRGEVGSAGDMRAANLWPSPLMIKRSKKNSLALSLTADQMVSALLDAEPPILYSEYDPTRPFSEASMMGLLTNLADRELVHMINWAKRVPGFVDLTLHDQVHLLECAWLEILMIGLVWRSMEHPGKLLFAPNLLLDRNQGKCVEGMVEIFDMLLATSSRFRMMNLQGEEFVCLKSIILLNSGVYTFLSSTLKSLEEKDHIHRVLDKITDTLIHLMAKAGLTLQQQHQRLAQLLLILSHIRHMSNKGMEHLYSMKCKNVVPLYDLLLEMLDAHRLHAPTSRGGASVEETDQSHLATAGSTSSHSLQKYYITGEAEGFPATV
# Chain of Aromatase (Homo sapiens) (P11511 whole entry, looked up): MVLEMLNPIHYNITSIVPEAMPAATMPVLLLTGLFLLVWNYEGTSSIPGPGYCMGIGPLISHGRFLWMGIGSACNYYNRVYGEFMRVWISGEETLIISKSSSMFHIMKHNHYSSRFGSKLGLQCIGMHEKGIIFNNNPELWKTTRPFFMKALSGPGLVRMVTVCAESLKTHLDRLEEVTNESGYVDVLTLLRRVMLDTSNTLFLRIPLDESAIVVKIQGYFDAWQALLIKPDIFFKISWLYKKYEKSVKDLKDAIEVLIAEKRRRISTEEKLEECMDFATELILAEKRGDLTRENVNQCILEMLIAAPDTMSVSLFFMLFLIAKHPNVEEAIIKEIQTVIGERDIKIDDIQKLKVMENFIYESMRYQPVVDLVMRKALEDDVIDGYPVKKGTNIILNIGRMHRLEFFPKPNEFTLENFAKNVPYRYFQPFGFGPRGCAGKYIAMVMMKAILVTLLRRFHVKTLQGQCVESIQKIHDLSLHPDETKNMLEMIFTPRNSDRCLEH
# Chain of Aryl hydrocarbon receptor (Homo sapiens) (P35869 whole entry, looked up): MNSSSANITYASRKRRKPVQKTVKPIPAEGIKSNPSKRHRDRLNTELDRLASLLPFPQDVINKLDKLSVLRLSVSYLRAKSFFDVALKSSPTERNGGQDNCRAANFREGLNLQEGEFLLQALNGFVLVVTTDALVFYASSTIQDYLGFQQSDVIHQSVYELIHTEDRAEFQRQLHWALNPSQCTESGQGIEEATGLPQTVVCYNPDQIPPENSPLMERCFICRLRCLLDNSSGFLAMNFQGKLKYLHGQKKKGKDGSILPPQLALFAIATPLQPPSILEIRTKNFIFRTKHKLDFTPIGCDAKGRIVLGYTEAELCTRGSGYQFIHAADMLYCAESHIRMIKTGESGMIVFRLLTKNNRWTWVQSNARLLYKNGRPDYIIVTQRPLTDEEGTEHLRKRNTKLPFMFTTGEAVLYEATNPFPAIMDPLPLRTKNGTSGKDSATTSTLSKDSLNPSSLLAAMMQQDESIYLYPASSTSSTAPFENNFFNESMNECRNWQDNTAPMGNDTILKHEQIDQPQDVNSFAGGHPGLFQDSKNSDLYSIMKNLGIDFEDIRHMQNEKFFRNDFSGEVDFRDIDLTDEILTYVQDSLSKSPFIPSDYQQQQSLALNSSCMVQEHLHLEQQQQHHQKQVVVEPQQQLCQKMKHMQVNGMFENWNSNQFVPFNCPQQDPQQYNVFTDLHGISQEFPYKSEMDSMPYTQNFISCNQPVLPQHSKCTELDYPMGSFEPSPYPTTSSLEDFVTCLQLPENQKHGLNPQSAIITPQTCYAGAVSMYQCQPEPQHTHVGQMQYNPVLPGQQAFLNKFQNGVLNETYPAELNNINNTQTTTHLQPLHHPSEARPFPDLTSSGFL
# Chain of Peroxisome proliferator-activated receptor gamma (Homo sapiens) (P37231 whole entry, looked up): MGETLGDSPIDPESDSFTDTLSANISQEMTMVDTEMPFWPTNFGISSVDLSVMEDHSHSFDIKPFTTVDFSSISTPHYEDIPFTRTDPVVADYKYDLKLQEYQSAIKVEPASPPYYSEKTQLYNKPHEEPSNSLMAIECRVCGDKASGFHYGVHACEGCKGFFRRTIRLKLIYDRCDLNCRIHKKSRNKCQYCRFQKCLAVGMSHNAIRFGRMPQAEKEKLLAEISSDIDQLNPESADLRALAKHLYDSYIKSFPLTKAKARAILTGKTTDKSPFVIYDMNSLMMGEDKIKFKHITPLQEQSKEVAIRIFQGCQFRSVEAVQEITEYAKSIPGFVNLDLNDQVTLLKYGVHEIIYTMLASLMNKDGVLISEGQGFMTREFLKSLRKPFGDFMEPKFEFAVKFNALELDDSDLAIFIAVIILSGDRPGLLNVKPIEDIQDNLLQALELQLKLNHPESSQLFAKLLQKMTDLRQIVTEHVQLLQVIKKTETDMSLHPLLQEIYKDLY
SMILES,Potency [1],Potency [2],Potency [3],Potency (Aromatase (Homo sapiens)),Potency [4],Potency [5],Potency [6],Potency [7],Potency [8],Potency [9],Potency [10],Potency [11],Potency [12],Potency [13],Potency [14],Potency [15],Potency [16],Potency [17],Potency [18],Potency [19]
COCC(=O)O[C@]1(CCN(C)CCCc2nc3ccccc3[nH]2)CCc2cc(F)ccc2[C@@H]1C(C)C,1.88 µM (active),9.52 µM (active),26.6 µM (active),13.3 µM (active),26.6 µM (active),inactive,9.44 µM (active),29.8 µM (active),23.7 µM (active),inactive,inactive,11.9 µM (active),,,,,,,,
O=C(NO)c1ccccc1,41.2 µM (active),,,inactive,,inactive,inactive,,,inactive,inactive,,,,,,,,,
CCCOc1sc(C(=O)N2CCC(c3cc(CN)ccc3F)CC2)c(C)c1Br,7.91 µM (active),44.9 µM (active),,25 µM (active),44.5 µM (active),,56 µM (active),17.9 µM (active),17.7 µM (active),40 µM (active),,15.9 µM (active),,,,,,,,
CC(C)(C)CC(C)(C)c1ccccc1O,21.8 µM (active),49.2 µM (active),,48.8 µM (active),48.8 µM (active),inactive,inactive,43.9 µM (active),61.4 µM (active),55.2 µM (active),,43.9 µM (active),22 µM [inconclusive] (active),1.38 µM (active),,,,,,
CC(C(O)c1ccccc1)N(C)CCOC(c1ccccc1)c1ccccc1 (configuration not stated),16.8 µM (active),,,29.8 µM (active),,inactive,inactive,inactive,,,inactive,29.8 µM (active),inactive,,inactive,inactive,inactive,,,
O=C1OC(=O)c2cccc3cccc1c23,,inactive,inactive,inactive,,,inactive,inactive,inactive,inactive,inactive,inactive,inactive,inactive,inactive,inactive,inactive,inactive,inactive,
CCOC(=O)C1=C(C)NC(C)=C(C(=O)OCC)C1c1ccccc1/C=C/C(=O)OC(C)(C)C,10.6 µM (active),inactive,inactive,,inactive,,inactive,inactive,,,,,6.74 µM [fluorescent] (active),,,33.5 µM (active),,,9.52 µM (active),
CCN(CC)CCCN(c1ccccc1)C1Cc2ccccc2C1,2.11 µM (active),19 µM (active),29.8 µM (active),26.6 µM (active),29.8 µM (active),inactive,13.3 µM (active),,inactive,inactive,inactive,,inactive,,,,inactive,,,
O=C(Nc1ccc(Cl)cc1)Nc1ccc(Cl)c(C(F)(F)F)c1,5.31 µM (active),9.52 µM (active),inactive,10.6 µM (active),,inactive,,8.41 µM (active),16.8 µM (active),9.44 µM (active),,13.3 µM (active),inactive,,,21.1 µM (active),,,,
CCCN(CCc1cccs1)[C@H]1CCc2c(O)cccc2C1,,inactive,inactive,26.6 µM (active),inactive,,inactive,inactive,inactive,inactive,inactive,,inactive,inactive,inactive,inactive,,inactive,,inactive
CN(C)CCCN1c2ccccc2Sc2ccc(C(F)(F)F)cc21,10.6 µM (active),,inactive,inactive,inactive,inactive,23.7 µM (active),,29.8 µM (active),inactive,inactive,29.8 µM (active),inactive,,,inactive,,,,
O=C1NC2CCCCN2C12CCN(CCCN1c3ccccc3CCc3ccc(Cl)cc31)CC2 (configuration not stated),8.41 µM (active),inactive,,23.7 µM (active),,13.3 µM (active),23.7 µM (active),26.6 µM (active),29.8 µM (active),29.8 µM (active),,29.8 µM (active),inactive,,,,,,,
CCCCN(CCCC)CCC(O)c1cc2c(Cl)cc(Cl)cc2c2cc(C(F)(F)F)ccc12 (configuration not stated),,inactive,inactive,inactive,inactive,inactive,inactive,,inactive,inactive,inactive,33.5 µM (active),inactive,inactive,inactive,inactive,,,,
C[C@H]1O[C@@H](O[C@H]2[C@@H](O)C[C@H](O[C@H]3[C@@H](O)C[C@H](O[C@H]4CC[C@@]5(C)[C@H](CC[C@@H]6[C@@H]5C[C@@H](O)[C@]5(C)[C@@H](C7=CC(=O)OC7)CC[C@]65O)C4)O[C@@H]3C)O[C@@H]2C)C[C@H](O)[C@@H]1O,,0.0195 µM (active),inactive,inactive,inactive,inactive,inactive,21.9 nM (active) and 4.8 nM (active),12.2 nM (active) and 7.6 nM (active),55 nM (active) and 13.6 nM (active),inactive,0.0385 µM (active),,,,,,,,
NC(=O)c1nc(-c2cccc(-c3cc(F)ccc3OCC(F)(F)C(F)(F)F)c2)n[nH]1,,,inactive,30.6 µM (active),43.3 µM (active),inactive,,,,,,49 µM (active),inactive,,,68.6 µM (active),,,,
